Measurements published in PubChem BioAssay (NCATS).
Results filed as inconclusive are left out. Calls of active or inactive are those of the source. Unless noted, calls come from the whole dose curve; as a rule, active = well fitted curve in the direction sought with a large enough effect; inconclusive = small, poorly fitted or top-dose-only effect, or another doubt; inactive = no such curve, though single readings can be large; an effect the other way counts as inactive or inconclusive.

Experiments:
[1] = qHTS Assay for Lipid Storage Modulators (AID 1519; calls by dose curve; for activity change, negative = inhibition: % is set by controls: 0 for no effect and ±100 for the full control effect); conditions: Drosophila S3 cells, BODIPY lipid droplet/cell ratio, laser cytometry, cells loaded with oleic acid; for activity change, negative = inhibition: at 57.5 µM (top of the series)
How it was run: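 Cells seeded at 5,000 per well were treated with compounds over a concentration series and loaded with oleic acid (400 uM, as added). Lipid droplet fluorescence (488 nm excitation, 500-530 nm channel) was read by laser-scanning cytometry and normalized to 20 uM Triacsin C.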

[2] = target: DNA repair nuclease/redox regulator APEX1 (Homo sapiens) (UniProt P27695); assay: qHTS Validation Assay for Inhibitors of the Human Apurinic/apyrimidinic Endonuclease 1 (APE1) (AID 1705;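 note: TAMRA fluorescence gain over two minutes as APE1 cuts a quenched THF abasic duplex; % is set by controls: 0 for no effect and ±100 for the full control effect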)
How it was run: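 Activity read as rising fluorescence (598 nm emission, 525 nm excitation) from incision of a TAMRA/BHQ-2 duplex carrying a THF abasic site (50 nM). Compound and enzyme sat 15 min at RT before substrate start; signal change between first and third 60-s reads.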

[3] = Counterscreen for APE1 Inhibitors: Fluorescent Dye Displacement Validation Assay (AID 1707);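 note: plate controls were ThO with dsDNA and no compound for no effect and ThO without dsDNA for full effect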
How it was run: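 Assay buffer: Tris-HCl pH7.5 with 50mM NaCl, 2 mM MgCl2, 0.01% Tween-20. Dye 250 nM, duplex 50 nM final. Readout: decrease in ThO endpoint fluorescence, 480 nm excitation, 540 nm emission.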

[4] = target: Ferritin light chain (Equus caballus) (UniProt P02791); assay: qHTS Validation Assay for Identification of Novel General Anesthetics (AID 2323); note: % is set by controls: 0 for no effect and ±100 for the full control effect
How it was run: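 Competitive displacement of the profluorescent anesthetic 1-AMA (50% saturated, PBS) from 10 uM apoferritin, 10 min, room temperature. Activity is normalized 380/535 nm fluorescence; concentration-response fitted with a four-parameter Hill equation.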

[5] = target: ATP-dependent DNA helicase Q1 (Homo sapiens) (UniProt P46063); assay: qHTS Validation Assay for Inhibitors of RecQ-Like Dna Helicase 1 (RECQ1) (AID 2353);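 note: plate controls were DMSO vehicle for no effect and enzyme-free control for full effect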
How it was run: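 50 nM RECQ1T1 preincubated 15 min with compound in Tris pH 8.0 buffer with MgCl2, DTT, Tween-20 and 2.5 ug/ml poly(dI-dC); started with 200 nM TAMRA/BHQ-2 forked duplex and 2 mM ATP. Unwinding read as fluorescence (525/598 nm), two reads 2 h apart.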

[6] = Validation screen for small molecules that induce DNA re-replication in MCF 10A normal breast cells (AID 463097); note: 0% is about no effect; nearly all actives have a fitted effect of over 60% in size
How it was run: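 Read-out is Hoechst total nuclear intensity by fluorescence scanning imager, flagging increased high-DNA-content nuclei. Compounds were incubated with MCF 10A cells for 48 hr (37 C, 5% CO2) before 40 min staining.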

[7] = Quantitative high throughput screen for delayed death inhibitors of the malarial parasite plastid, 96 hour incubation (AID 488745); note: % is set by controls: 0 for no effect and ±100 for the full control effect; nearly all actives have a fitted effect of over 70% in size
How it was run: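 Luciferase-expressing P. falciparum in erythrocytes (2% hematocrit, 0.1% parasitemia) incubated with compound for 96 h at 37 C, 5% CO2, in RPMI 1640 with 0.5% Albumax. Growth inhibition read as decreased luminescence.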

[8] = Quantitative high throughput screen for delayed death inhibitors of the malarial parasite plastid, 48 hour incubation (AID 488752); note: % is set by controls: 0 for no effect and ±100 for the full control effect; nearly all actives have a fitted effect of over 65% in size
How it was run: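 Erythrocytes infected with firefly luciferase-expressing P. falciparum (2% hematocrit, 0.1% parasitemia) cultured with compound for 48 h at 37 C, 5% CO2, in RPMI 1640/0.5% Albumax. Growth inhibition read as loss of luminescence.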

[9] = target: M-phase phosphoprotein 8 (Homo sapiens) (UniProt Q99549); assay: qHTS Validation Assay for Inhibitors for MPP8 Chromodomain Interactions with Methylated Histone Tails (AID 488949);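 note: AlphaScreen signal from MPP8 chromodomain bound to biotinylated H3K9me3 peptide; top concentration of the series differs between compounds; % is set by controls: 0 for no effect and ±100 for the full control effect; nearly all actives have a fitted effect of over 55% in size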
How it was run: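 AlphaScreen proximity signal from streptavidin donor and Ni-chelate acceptor beads (10 ug/mL each) reported binding of MPP8 to trimethyl-K9 H3(1-18) peptide, both at 50 nM. The complex formed 30 min before a 30 min compound exposure at room temperature, in PBS pH 7.4.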

[10] = target: Transient receptor potential cation channel subfamily V member 1 (Homo sapiens) (UniProt Q8NER1); assay: HTS Assay for Compounds that Act as Enhancers of the Vanilloid Receptor 1 (AID 488979); note: 0% is about no effect
How it was run: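 TRPV1-expressing cells loaded with Fluo-8 calcium dye; compounds added and calcium influx read kinetically for 3 min (agonist phase), then capsaicin at EC20 added and read 2 min more for enhancement. Fluorescence ex 480/em 520 nm.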

[11] = target: Thyrotropin receptor (Homo sapiens) (UniProt P16473); assay: qHTS Assay for Antagonists of the Thyroid Stimulating Hormone Receptor (AID 488980); note: 0% is about no effect
How it was run: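 Inhibition of cAMP raised by EC80 TSH (4 nM final) was read by HTRF, with lysate cAMP competing against cAMP-d2 for cryptate antibody after 30 min at room temperature. The cells were transfected HEK293 held in phosphodiesterase inhibitor RO 20-1724 at 70 uM.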

[12] = target: Thyrotropin-releasing hormone receptor (Homo sapiens) (UniProt P34981); assay: qHTS for Small Molecule Agonists and Allosteric Enhancers of Human TRH Receptor: Validation Screen for Agonists (AID 493127;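 active = calcium activation more than 3 SD above the typical response in the agonist read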; note: 0% is about no effect); conditions: TRH receptor agonist cell assay; at 2 µM; stronger effect = higher value
How it was run: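 TRHR cells loaded with fluo-8 calcium dye; FDSS kinetic fluorescence (Ex 480/Em 530) read at 1 s/cycle after 23 nL compound addition. Agonist-mode calcium response recorded before the 10 nM TRH (EC20) addition.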

[13] = target: Galactokinase (Homo sapiens) (UniProt P51570); assay: qHTS Validation Assay for Inhibitors of Human Galactokinase (GALK) (AID 493189); note: 0% is about no effect
How it was run: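 Inhibition was measured as remaining ATP, detected by luciferase luminescence after a 1 h room-temperature reaction. Final conditions: 5 nM GALK, 100 uM galactose, 35 uM ATP, pH 8.0 HEPES buffer.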

[14] = Validation screen for small molecules that induce DNA re-replication in SW480 colon adenocarcinoma cells (AID 504364); note: 0% is about no effect
How it was run: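 SW480 cells (250/well) exposed 48 h at 37 C, 5% CO2, then Hoechst-stained 40 min. Nuclear DNA content imaged by fluorescence scanning (405 nm excitation, 500-530 nm emission); re-replication scored as increased nuclei with elevated intensity.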

[15] = target: Voltage-gated inwardly rectifying potassium channel KCNH2 (Homo sapiens) (UniProt Q12809); assay: qHTS Assay for Small Molecule Inhibitors of the Human hERG Channel Activity (AID 588834);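 note: top concentration of the series differs between compounds; % is set by controls: 0 for no effect and ±100 for the full control effect; lower thallium flux fluorescence means stronger hERG block; nearly all actives have a fitted effect of over 50% in size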
How it was run: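 Kinetic FDSS fluorescence; U2OS + hERG BacMam (~100 virus particles/cell); FluxOR Tl+ flux; ~10 min cpd; AC50 (Hill).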

[16] = Primary qHTS for inhibitors of nuclear receptor binding SET domain protein 2 (NSD2) in an isogenic RCH-ACV NSD2 p.E1099K mutant (9B) (AID 1645876); note: nearly all actives have a fitted effect of over 70% in size
[17] = target: Glutathione peroxidase 1 (Homo sapiens) (UniProt P07203); assay: Primary qHTS Assay for Inhibitors of Recombinant Selenoprotein Glutathione Peroxidase 1 (GPX1) (AID 1845191); note: nearly all actives have a fitted effect of over 65% in size
How it was run: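 Recombinant GPX1 (10 nM final) was preincubated with compound for 30 min at room temperature, then reacted with 1 mM GSH, 0.5 mM CHP, 0.5 mM NADPH and 100 nM glutathione reductase; NADPH fluorescence (340/450 nm) was read at 0 and 15 min.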

[18] = qHTS drug screen for cell cycle checkpoint inhibitors in PARPi-resistant BRCA-mutant ovarian cancer cell lines. (AID 1963452; calls by dose curve); conditions: PEO1/OlaR viability, CellTiter-Glo luminescence, 96 h, stronger effect = lower value
How it was run: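 PEO1, PEO4 and PEO1/OlaR ovarian cancer cells, 600 per well, exposed 96 h at 37C to a dilution series. Viability read by CellTiter-Glo luminescence, normalized to DMSO and empty wells; activity summarized as Z-AUC.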

[19] = qHTS for differential inhibitors of proliferation of Plasmodium falciparum line D10 (AID 1877);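 note: parasites grown with compound for 72 h before DNA staining; plate controls were vehicle wells for no effect and reference inhibitor wells for full effect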
[20] = qHTS for differential inhibitors of proliferation of Plasmodium falciparum line Dd2 (AID 1882); conditions: Potency: Plasmodium falciparum Dd2 proliferation inhibition;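 note: plate controls were DMSO vehicle for no effect and 0.29 µM artemisinin for full effect; nearly all actives have a fitted effect of over 65% in size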
How it was run: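 Dd2-infected erythrocytes (0.3% parasitemia, 2.5% hematocrit final) incubated with compound 72 h at 37 C, 5% CO2; lysed with saponin/Triton buffer containing SYBR Green I, incubated overnight in the dark, then read by fluorescence (485/535 nm). Normalized to 0.29 uM artemisinin and DMSO.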

[21] = measured here: cell count channel max response
[22] = measured here: lipid channel max response
[23] = measured here: PEO1 parental Z-AUC

Chain of Glutathione peroxidase 1 (Homo sapiens) (P07203 whole entry, looked up): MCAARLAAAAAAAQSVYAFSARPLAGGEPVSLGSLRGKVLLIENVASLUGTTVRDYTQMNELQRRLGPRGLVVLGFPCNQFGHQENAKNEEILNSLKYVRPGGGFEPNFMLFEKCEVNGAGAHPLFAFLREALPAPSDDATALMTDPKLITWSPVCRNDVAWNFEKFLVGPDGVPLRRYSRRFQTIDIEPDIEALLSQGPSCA
Chain of M-phase phosphoprotein 8 (Homo sapiens) (Q99549 whole entry, looked up): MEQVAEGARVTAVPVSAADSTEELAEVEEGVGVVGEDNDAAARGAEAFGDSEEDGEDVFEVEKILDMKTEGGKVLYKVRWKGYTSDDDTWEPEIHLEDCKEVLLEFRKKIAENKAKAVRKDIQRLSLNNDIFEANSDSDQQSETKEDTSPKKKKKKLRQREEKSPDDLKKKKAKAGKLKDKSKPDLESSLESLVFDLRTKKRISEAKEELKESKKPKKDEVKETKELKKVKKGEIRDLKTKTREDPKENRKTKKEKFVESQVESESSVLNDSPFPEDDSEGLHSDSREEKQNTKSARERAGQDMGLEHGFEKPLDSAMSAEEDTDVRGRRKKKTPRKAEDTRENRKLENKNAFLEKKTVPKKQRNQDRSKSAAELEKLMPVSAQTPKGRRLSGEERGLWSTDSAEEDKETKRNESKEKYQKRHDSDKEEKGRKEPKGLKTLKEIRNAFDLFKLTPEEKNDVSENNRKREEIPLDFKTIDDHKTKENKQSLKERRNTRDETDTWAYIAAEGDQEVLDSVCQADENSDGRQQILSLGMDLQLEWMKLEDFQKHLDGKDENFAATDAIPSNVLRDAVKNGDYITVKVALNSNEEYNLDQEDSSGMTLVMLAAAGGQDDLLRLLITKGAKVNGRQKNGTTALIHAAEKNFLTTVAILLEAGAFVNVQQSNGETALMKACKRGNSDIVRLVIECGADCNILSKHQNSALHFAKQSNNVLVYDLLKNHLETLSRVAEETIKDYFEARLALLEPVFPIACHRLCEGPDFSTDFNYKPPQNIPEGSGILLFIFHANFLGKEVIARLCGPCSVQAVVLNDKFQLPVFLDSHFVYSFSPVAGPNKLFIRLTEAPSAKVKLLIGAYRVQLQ
Chain of Ferritin light chain (Equus caballus) (P02791 2-175 limits assumed): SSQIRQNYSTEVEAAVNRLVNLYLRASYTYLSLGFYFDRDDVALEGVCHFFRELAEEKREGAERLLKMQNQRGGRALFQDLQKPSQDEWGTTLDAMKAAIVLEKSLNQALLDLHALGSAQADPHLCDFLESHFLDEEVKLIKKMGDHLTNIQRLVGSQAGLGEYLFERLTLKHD
Chain of Galactokinase (Homo sapiens) (P51570 whole entry, looked up): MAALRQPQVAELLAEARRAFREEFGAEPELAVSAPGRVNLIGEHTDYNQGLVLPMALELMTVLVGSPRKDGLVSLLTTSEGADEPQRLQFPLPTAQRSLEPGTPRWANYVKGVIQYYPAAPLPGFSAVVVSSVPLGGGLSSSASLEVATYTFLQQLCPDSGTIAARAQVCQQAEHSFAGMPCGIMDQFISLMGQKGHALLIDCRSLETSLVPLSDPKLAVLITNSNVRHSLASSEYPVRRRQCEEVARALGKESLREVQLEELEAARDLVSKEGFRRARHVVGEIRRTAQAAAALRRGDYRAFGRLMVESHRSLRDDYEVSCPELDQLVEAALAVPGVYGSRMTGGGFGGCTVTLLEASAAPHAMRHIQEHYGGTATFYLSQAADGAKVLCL
Chain of Transient receptor potential cation channel subfamily V member 1 (Homo sapiens) (Q8NER1 whole entry, looked up): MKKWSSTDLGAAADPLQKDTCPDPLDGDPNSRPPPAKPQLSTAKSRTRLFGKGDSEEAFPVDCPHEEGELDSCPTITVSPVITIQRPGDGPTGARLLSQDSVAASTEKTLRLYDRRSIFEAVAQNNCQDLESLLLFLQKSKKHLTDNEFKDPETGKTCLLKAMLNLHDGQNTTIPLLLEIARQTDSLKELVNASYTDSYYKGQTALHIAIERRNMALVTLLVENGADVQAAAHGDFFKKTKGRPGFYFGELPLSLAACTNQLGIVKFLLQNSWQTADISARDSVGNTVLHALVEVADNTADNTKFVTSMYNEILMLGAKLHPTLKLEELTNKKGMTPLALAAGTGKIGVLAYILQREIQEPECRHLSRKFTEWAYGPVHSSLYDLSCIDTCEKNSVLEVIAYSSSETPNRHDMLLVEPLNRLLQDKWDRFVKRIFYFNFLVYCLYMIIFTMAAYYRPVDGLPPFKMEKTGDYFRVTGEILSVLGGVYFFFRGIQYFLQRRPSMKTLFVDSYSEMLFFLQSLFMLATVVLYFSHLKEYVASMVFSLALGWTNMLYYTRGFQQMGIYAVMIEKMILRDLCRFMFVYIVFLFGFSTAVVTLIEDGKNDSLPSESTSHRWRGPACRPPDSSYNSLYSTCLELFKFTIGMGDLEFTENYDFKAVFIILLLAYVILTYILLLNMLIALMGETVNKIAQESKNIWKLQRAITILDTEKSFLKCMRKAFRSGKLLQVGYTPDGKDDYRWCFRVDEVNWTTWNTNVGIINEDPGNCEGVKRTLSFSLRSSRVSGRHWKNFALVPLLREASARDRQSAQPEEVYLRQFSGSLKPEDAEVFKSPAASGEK
Chain of ATP-dependent DNA helicase Q1 (Homo sapiens) (P46063 whole entry, looked up): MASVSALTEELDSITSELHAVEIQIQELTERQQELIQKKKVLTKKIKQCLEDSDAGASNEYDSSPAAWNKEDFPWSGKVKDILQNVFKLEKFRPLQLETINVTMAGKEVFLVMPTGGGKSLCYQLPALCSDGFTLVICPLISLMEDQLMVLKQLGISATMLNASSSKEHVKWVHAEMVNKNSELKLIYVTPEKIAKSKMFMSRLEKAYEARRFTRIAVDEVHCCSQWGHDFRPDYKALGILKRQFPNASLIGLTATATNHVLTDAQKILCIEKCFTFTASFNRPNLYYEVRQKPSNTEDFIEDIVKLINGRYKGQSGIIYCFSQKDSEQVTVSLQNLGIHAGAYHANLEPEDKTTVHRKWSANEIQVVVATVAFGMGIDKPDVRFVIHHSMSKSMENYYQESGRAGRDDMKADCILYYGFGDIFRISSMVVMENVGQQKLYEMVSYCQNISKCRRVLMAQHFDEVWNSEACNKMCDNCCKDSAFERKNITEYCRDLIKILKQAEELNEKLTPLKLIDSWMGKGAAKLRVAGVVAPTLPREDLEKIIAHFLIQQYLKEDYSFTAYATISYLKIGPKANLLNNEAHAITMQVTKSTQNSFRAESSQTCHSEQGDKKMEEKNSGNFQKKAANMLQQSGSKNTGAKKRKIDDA
Chain of Thyrotropin-releasing hormone receptor (Homo sapiens) (P34981 whole entry, looked up): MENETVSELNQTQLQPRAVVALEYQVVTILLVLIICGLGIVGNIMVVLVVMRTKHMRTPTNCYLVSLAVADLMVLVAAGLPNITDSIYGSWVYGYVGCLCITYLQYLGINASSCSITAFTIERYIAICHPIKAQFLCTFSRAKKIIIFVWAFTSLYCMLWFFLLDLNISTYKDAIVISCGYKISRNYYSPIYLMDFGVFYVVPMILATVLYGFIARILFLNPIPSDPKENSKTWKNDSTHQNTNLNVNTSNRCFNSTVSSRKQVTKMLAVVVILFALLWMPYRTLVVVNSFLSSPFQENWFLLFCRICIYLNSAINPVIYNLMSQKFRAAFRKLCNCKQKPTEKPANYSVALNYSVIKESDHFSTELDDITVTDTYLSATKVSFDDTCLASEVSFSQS
Chain of Thyrotropin receptor (Homo sapiens) (P16473 whole entry, looked up): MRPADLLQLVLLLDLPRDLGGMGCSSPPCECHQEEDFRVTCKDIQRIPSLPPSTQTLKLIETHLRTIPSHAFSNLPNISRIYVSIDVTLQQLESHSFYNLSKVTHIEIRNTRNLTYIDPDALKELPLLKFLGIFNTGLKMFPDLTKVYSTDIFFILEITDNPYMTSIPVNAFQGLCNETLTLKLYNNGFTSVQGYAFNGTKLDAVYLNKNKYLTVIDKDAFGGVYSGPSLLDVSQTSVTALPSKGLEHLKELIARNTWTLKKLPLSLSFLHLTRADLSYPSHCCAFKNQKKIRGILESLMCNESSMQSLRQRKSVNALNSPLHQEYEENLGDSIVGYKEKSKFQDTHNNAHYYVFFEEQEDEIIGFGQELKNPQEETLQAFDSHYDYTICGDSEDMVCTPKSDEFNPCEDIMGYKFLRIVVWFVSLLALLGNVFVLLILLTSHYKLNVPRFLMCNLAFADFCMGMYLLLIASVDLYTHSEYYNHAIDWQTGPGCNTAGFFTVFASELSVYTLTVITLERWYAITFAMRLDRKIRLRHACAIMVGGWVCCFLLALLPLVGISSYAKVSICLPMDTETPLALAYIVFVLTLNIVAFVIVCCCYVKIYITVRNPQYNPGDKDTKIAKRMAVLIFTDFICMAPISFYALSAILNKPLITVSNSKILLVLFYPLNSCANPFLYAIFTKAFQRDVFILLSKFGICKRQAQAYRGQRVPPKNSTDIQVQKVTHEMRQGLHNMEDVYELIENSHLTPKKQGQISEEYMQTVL
Chain of DNA repair nuclease/redox regulator APEX1 (Homo sapiens) (P27695 whole entry, looked up): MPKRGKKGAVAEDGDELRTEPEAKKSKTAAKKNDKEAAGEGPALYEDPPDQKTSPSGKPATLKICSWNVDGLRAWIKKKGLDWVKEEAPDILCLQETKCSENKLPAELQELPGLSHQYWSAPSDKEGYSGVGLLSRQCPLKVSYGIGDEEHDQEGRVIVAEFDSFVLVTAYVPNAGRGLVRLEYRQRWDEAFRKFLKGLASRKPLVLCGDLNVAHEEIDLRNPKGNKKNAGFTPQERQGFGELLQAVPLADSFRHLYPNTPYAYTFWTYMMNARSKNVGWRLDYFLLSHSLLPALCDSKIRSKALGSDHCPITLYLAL

Nc1nc(Nc2ccccc2)nc2c1ncn2[C@@H]1O[C@H](CO)[C@H](O)[C@H]1O
-25.4%: max response [1, 21]
-24.2%: max response [1, 22]
inactive: activity change, negative = inhibition [1] -0.104% | Potency [2] | Potency [3] | outcome [4] | Potency [5] | outcome [6] | Potency [7] | Potency [8] | Potency [9] | outcome [10] | outcome [11] | activation [12] 0.938% | outcome [13] | outcome [14] | Potency [15]

C[C@H]1CNCCCN1S(=O)(=O)c1cccc2cncc(F)c12
-0.15: Z-AUC [18, 23]
0.771: Z-AUC ([18]; measured here: PEO4 Z-AUC)
inactive: Potency [16] | Potency [17] | Z-AUC [18] -0.978

C[C@H](CCC(=O)O)[C@H]1CC[C@H]2[C@@H]3[C@@H](O)C[C@@H]4C[C@H](O)CC[C@]4(C)[C@H]3CC[C@]12C
1.43: Z-AUC [18, 23]
inactive: Potency [16] | Potency [17] | Z-AUC [18] 0.396
1.41: Z-AUC ([18]; measured here: PEO4 Z-AUC)

Cc1cccc(CNc2cc(-c3ccccc3CN(C)C)ncn2)c1
inactive: activity change, negative = inhibition [1] 2.35%
2.52%: max response [1, 21]
10%: max response [1, 22]

OC[C@H]1O[C@@H](n2cnc3c(NCCc4ccccc4)ncnc32)[C@H](O)[C@H]1O
-25.2%: max response [1, 21]
inactive: activity change, negative = inhibition [1] -0.874% | Potency [2] | Potency [3] | Potency [19] | Potency [20] | outcome [4] | Potency [5] | outcome [6] | Potency [7] | Potency [8] | Potency [9] | outcome [10] | outcome [11] | activation [12] -0.5% | outcome [13] | outcome [14] | Potency [15]
-26.1%: max response [1, 22]
